Measurements reported in ChEMBL document CHEMBL4296182, “CO-ADD screening of NIH NCI Diversity Set V”.
For part of these data: Entries with a potency or affinity are not part of this list.

Tests used:
Staphylococcus aureus = test: Antibacterial activity against Staphylococcus aureus MRSA ATCC 43300 (CO-ADD:GP_020); MIC in CAMBH media using NBS plates, by Resazurin F(560/590); type: functional; details: Concentration 20 uM, ASSAY_TEST Inhibition of Bacterial Growth, detection method Resazurin, Fluorescence (ex560/em590), MEDIA CAMHB, plate type 384well, CORNING #3640, time 18 hr
Acinetobacter baumannii = test: Antibacterial activity against Acinetobacter baumannii ATCC 19606 (CO-ADD:GN_034); MIC in CAMBH media using NBS plates, by Resazurin F(560/590); type: functional; details: Concentration 20 uM, ASSAY_TEST Inhibition of Bacterial Growth, detection method Resazurin, Fluorescence (ex560/em590), MEDIA CAMHB, plate type 384well, CORNING #3640, time 18 hr
Escherichia coli = test: Antibacterial activity against Escherichia coli ATCC 25922 (CO-ADD:GN_001); MIC in CAMBH media using NBS plates, by Resazurin F(560/590); type: functional; details: Concentration 20 uM, ASSAY_TEST Inhibition of Bacterial Growth, detection method Resazurin, Fluorescence (ex560/em590), MEDIA CAMHB, plate type 384well, CORNING #3640, time 18 hr
Klebsiella pneumoniae = details: Concentration 20 uM; ASSAY_TEST Inhibition of Bacterial Growth; detection method Absorption (OD600); MEDIA CAMHB; plate type 384well; NBS; CORNING #3640; time 18 hr
Candida albicans = details: 20 µM
Cryptococcus neoformans = details: Concentration 20 uM; ASSAY_TEST Inhibition of Fungal Growth; detection method Resazurin; Absorption (OD600-OD570); plate type 384well; NBS; CORNING #3640

Row | SMILES | Inhibition (Staphylococcus aureus) [%] | Inhibition (Acinetobacter baumannii) [%] | Inhibition (Escherichia coli) [%] | Inhibition (Klebsiella pneumoniae) [%] | Inhibition (Candida albicans) [%] | Inhibition (Cryptococcus neoformans) [%]
1 | CC1(C)CC(=O)C(CC(=O)c2ccccc2)=C(NNC(=N)N)C1 | 1.47 | 8.18 | 4.18 | -0.42 | 5.62 | -4.09
2 | O=C1COc2c1ccc(O)c2O | 0.46 | -23.14 | 5.49 | 7.13 | 0.16 | -9.43
3 | Nc1ccc(C(=O)Oc2ccc([N+](=O)[O-])cc2)cc1 | 12.07 | 4.99 | 4.45 | 11.91 | 3.13 | -14.05
4 | c1ccc2c(c1)cnc1ccccc12 [PHENANTHRIDINE] | 1.61 | -6.38 | 4.54 | 11.56 | 4.34 | -7.16
5 | O=[N+]([O-])c1ccc(NN=C(c2ccccc2)c2ccccc2)nc1 | 5.39 | -2.58 | 13.19 | 5.05 | 3.51 | -2.84
6 | CC1(C)CC2(C)OC2C2(C1)N=N/C(=N/c1ccccc1)O2 (stereo not drawn) | 27.69 | -0.3 | 4.99 | 7.34 | -0.47 | -10.74
7 | O=C(Nc1cccc(Cl)c1)Nc1nccs1 | 1.33 | -6.03 | 8.66 | 7.36 | 3.47 | -22.98
8 | CCN(c1ccccc1)c1nc(Cl)nc2c1cnn2C | 9.86 | 12.26 | 4.23 | 13.76 | 2.54 | -8.45
9 | Cc1ccc2c(c1)C(=C(C#N)C#N)CCN2 | 5.58 | 12.47 | 3.17 | 22.07 | 3.21 | -7.98
10 | C1CCC(NC2=NCCO2)CC1 | -4.28 | -18.87 | 9.63 | 6.74 | -0.27 | -10.7
11 | CC(=O)NCC1(O)CCCC(C)C1 (stereo not drawn) | 7.69 | -13.88 | 5.11 | 9.82 | 1.28 | -5.78
12 | Cc1csc(/N=N/c2ccc(N(C)C)cc2)[n+]1[O-] | 7.37 | -4.68 | 8.16 | 7.6 | 0.83 | -12.25
13 | CS(=O)(=O)O.OC(c1cc(C(F)(F)F)nc2c(Cl)cc(Cl)cc12)C1CCCCN1 (stereo not drawn) | 10.44 | 6.66 | 19.86 | 9.3 | 1 | -0.51
14 | COc1ccc(NC(=O)N2CCN(C(=O)Nc3ccc(OC)cc3)CC2)cc1 | 0.79 | 9.56 | -5.74 | 5.35 | -1.52 | 3.31
15 | CSc1nc(Cl)c(Br)c(Nc2cnc(O)nc2O)n1 | 5.42 | 6.52 | -1.71 | 4.64 | -2.17 | 0.33
16 | O=C(Nc1ccc2ccccc2c1)c1cccc(F)c1 | -15.53 | -12.84 | 8.09 | 2.58 | 9.01 | -2.23
17 | Nc1ccc(S(=O)(=O)NCC2CCCCO2)cc1 (stereo not drawn) | 11.97 | 6.11 | 1.65 | 16.22 | 0.19 | -11.32
18 | Cc1ccc(NC(=O)N2CCCCC2)cc1NC(=O)N1CCCCC1 | -1.56 | 7.43 | 3.01 | 16.93 | 3.17 | 1.83
19 | Sc1ncnc2c1cnn2-c1ccccc1 | -0.19 | -10.1 | 15.12 | 7.13 | 16.7 | 30.67

Row | SMILES | Inhibition (Staphylococcus aureus) [%] | Inhibition (Acinetobacter baumannii) [%] | Inhibition (Escherichia coli) [%] | Inhibition (Klebsiella pneumoniae) [%] | Inhibition (Candida albicans) [%] | Inhibition (Cryptococcus neoformans) [%]
20 | CCOC(=O)CSc1nc2nc(Cl)c(Cl)[nH]c-2n1 | 22.58 | 6.84 | -0.86 | 8.77 | 0.89 | 3.6
21 | CSC(=O)NC(=O)NC(=O)c1ccc([N+](=O)[O-])cc1 | 9.19 | 0.18 | 3.52 | 12.66 | -0.48 | 44.26
22 | c1ccc(-c2nnc(-c3ccccn3)[nH]2)nc1 | 12.66 | 11.56 | -1.7 | 7.68 | 4.71 | -5.04
23 | COc1ccc2c(n1)Sc1nc3ccccc3nc1N2 | 9.7 | -15.29 | 7.15 | 4.25 | 3.02 | -8.75
24 | O=C(O)CSc1nc2ccccc2s1 | 14.28 | -9.51 | 3.19 | 0.1 | 13.9 | -12.74
25 | Clc1nnc(NC2CCCCC2)c(Cl)c1Cl | -0.25 | -5.61 | 15.05 | 1.58 | 27.2 | -9.26
26 | CCOc1ccc(/C=C2\CCc3ccccc3C2=O)cc1 | -3.91 | -2.84 | -2.65 | 4.93 | 5.43 | -7.99
27 | Clc1nc(Cl)nc(-c2cn(-c3ccccc3)c3ccccc23)n1 | 19.15 | 12.32 | 3.43 | 3.41 | -0.1 | 5.66
28 | O=C(Nc1ccc(Cl)c(Cl)c1)Nc1ccccc1O | -10.29 | 0.1 | -13.39 | 5.08 | 3.05 | 15.14
29 | Sc1nccn1-c1c(Cl)cccc1Cl | 10.46 | 12.03 | 0.7 | 7.58 | 4.08 | -8.98
30 | CCOC(=O)Cc1cc(=O)[nH]n(-c2ccccc2)c1=O | 5.46 | 4.69 | 13.24 | 12.15 | 4.43 | -10.57
31 | Cc1nn(-c2ccccc2)c2c1C(c1ccc([N+](=O)[O-])cc1)C(C#N)=C(N)O2 (stereo not drawn) | 11.47 | 2.7 | 1.25 | 12.44 | -1.55 | -5.09
32 | CCOC(=O)c1nc(SC)n(C)c1C(=O)OCC | 10.21 | -12.95 | 18.32 | 2.22 | 0.39 | -13.08
33 | Cc1c(Cc2ccccc2)[n+]([O-])c2ccccc2[n+]1[O-] | 19.3 | -9.71 | 20.29 | -6.69 | -1.35 | -12.82
34 | CNc1ccc(/N=N/c2cc[n+]([O-])cc2C)cc1C | -1.07 | -11.34 | 7.82 | 8.63 | -0.41 | -28.56
35 | Nc1cc([N+](=O)[O-])ccc1Nc1ccc(O)cc1 | -9.75 | -11.21 | 0.26 | 0.39 | 3.23 | -0.22
36 | CCCNC(=O)c1ccc(S(N)(=O)=O)cc1 | 24.95 | -15.44 | 7.13 | 13.6 | -0.57 | -5.61
37 | O=C(NC(=S)Nc1cc(Cl)ccc1O)c1cccc(Br)c1 | 15.1 | 1.75 | -0.44 | 14.73 | -2.09 | -0.86
38 | Nc1cc(O)nc2ncnn12 | 9.25 | -2.47 | 7.96 | 6.69 | -0.84 | -4.53
